Assay outcomes deposited in PubChem by Columbia University Molecular Screening Center.
VCAM1 pot: potentiators of TNFa-induced VCAM1 expression, primary screen, imaging, HUVEC, TNFa stimulus, immunofluorescence | actives 0.19% (n = 93,000) | HUVEC TNFa-stimulated VCAM-1 immunofluorescence, high-content imaging; scaled per plate to unstimulated/TNFa-only wells | activation, % at 2 µM;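 active means activation above the screen mean plus 3 SD, with well images confirming the hit on visual review, cut at about 28% in these data, passing the limit was not always enough; inconclusive means activation above that limit but images do not confirm it; inactive means activation not above that limit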;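 further: signal is the number of cytoplasmic VCAM-1 stained grains per positive cell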
VCAM1 pot conf: potentiators of TNFa-induced VCAM1 expression, confirmation, imaging, HUVEC, triplicate retest. shares compounds with VCAM1 pot. HUVEC TNFa-stimulated VCAM-1 immunofluorescence imaging. activation, % at 2 µM. 230 tested, under 10 active. AID 1034, 2008;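 active means activation above 30% in triplicate retests at 2 µM, then confirmed by visual review of the well images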
Numbers stand for hits; . = inactive; ? = inconclusive. The list is a sample of the results.

SMILES	VCAM1 pot	others
N#Cc1nc(-c2ccc(OCc3ccccc3)cc2)oc1N1CCOCC1	.
Cc1ccc(C(=O)Nc2c(-c3cccs3)c(=O)c3ccccc3n2C)cc1	.
C/C(Sc1nnc(Cc2ccccc2)o1)=C(/O)c1ccccc1	.
CCOC(=O)C(NC(C)=O)(Nc1ccc(S(=O)(=O)Nc2ccncn2)cc1)C(F)(F)F (configuration not stated)	.
O=C(c1cccs1)N1CCC(c2nc3c(nnn3Cc3ccccc3)c(=O)[nH]2)CC1	.
CC(C)CNC(=S)NNC(=O)c1ccco1	.
Cc1cc(C)n(-c2nc(-c3cccc(Cl)c3)cs2)n1	.
CC(C)OC(=O)c1c(-c2ccc(C(C)C)cc2)csc1NC(=O)C1CCCO1 (configuration not stated)	.
COc1ccc(-n2c(SCC(=O)N3CCOCC3)nc(O)c(Cc3ccccc3)c2=O)cc1	.
COc1ccc(OC)c(-n2c(C)ccc2-c2ccc(S(C)(=O)=O)cc2)c1	.
CCOC(=O)CNC(=O)c1cc(C)oc1C	.
CCOC(=O)C1CCN(c2c(NCCCN(CC)c3ccccc3)c(=O)c2=O)CC1	.
COC(=O)CSC1=C(C#N)C(c2ccc(F)cc2)CC(=O)N1 (configuration not stated)	32	VCAM1 pot conf=.
O=c1c(C=Nc2ccc(Cl)cc2)c[nH]n1-c1cccc(Cl)n1	.
O=C1CC(N2CCOCC2)C(=O)N1c1ccc2c(c1)OCO2 (configuration not stated)	.
Cc1c(C(N)=O)c(N)c(C(=O)c2ccccc2)n1-c1ccccc1	.
O=C(NCC1COc2ccccc2O1)c1cc2ccccc2o1 (configuration not stated)	.
O=C(CN1CCN(CC(=O)Nc2ccccc2Cl)CC1)Nc1ccc2c(c1)OCCO2	.
COc1ccc2c(C)cc(SCC(=O)N3CCOCC3)nc2c1	?	VCAM1 pot conf=.
COC(=O)c1cc(C#N)c(Oc2ccc(F)cc2)nc1C	.
C1=C(CCNCC2CC2)CCCC1	.
COc1ccccc1-c1cc2ccccc2[nH]1	.
COc1ccc(NC(=O)CCC(=O)Nc2nnc(C(F)(F)F)s2)c(OC)c1	.
CC(C)[C@H](NC(=O)OC(C)(C)C)c1nnc(SCc2cccc(F)c2)o1	.
CC(C)n1c(SC2CCOC2=O)nc2ccccc21 (configuration not stated)	.
SMILES	VCAM1 pot	others
CCOC(=O)N1CCC(NC(=O)c2ccc(OC)c(CN3CC(=O)N4CCCC4C3=O)c2)CC1 (configuration not stated)	.
O=C(CSc1nc2ccccc2[nH]1)Nc1ccccc1N1CCOCC1	48	VCAM1 pot conf=.
COc1ccc(NC(=O)CSc2nccc(C)n2)cc1	.
O=C(Cn1nnc(-c2ccc(S(=O)(=O)N3CCCC3)cc2)n1)NCC1CCCO1 (configuration not stated)	.
Cc1sc2nc(SCc3nc(-c4cccs4)no3)n(-c3ccccc3)c(=O)c2c1C	.
CS(=O)(=O)N(CC(=O)NCc1ccccc1Cl)Cc1ccccc1	.
Cc1cc(C)c2c(n1)sc1c(N3CCN(CCO)CC3)ncnc12	?	VCAM1 pot conf=.
N#CCCN(C(=O)CSc1ccc2c(c1)OCCO2)c1ccc(F)cc1	.
Cc1ccnc(SCCn2c(N3CCN(Cc4ccccc4)CC3)nc3c2c(=O)[nH]c(=O)n3C)n1	.
COc1ccc(-c2onc3ccc(Cl)cc23)cc1	.
COc1ccc(OC)c(NS(=O)(=O)c2ccc3c(c2)n(C)c(=O)n3C)c1	.
CC(C)Cn1cc(C(=O)NCCCOC(C)C)c2c3ccccc3n(C)c2c1=O	.
COc1ccc(C(CNC(=O)c2ccc3c(c2)C(=O)N(CCC(C)C)C3=O)N2CCOCC2)cc1 (configuration not stated)	.
C#CCSc1nc(Cc2ccc(Cl)cc2)nc2ccccc12	.
CC(=O)Nc1ccc(S(=O)(=O)N2CCN(C(=O)c3cccnc3)CC2)cc1	.
COc1ccc(C(=O)c2ccc(N(C)C)cc2)c2ccccc12	.
Cc1cc2n(n1)SC(Nc1cc(Cl)ccc1Cl)N2 (configuration not stated)	.
CC(=O)Nc1c(C(=O)N2CCCCCC2)cnn1-c1ccccc1Cl	.
O=C1OC(Nc2ccc3ncccc3c2)c2ccccc21 (configuration not stated)	.
CCOC(=O)c1ccc(NC(=O)C(C)N2C(=O)c3ccccc3C2=O)cc1 (configuration not stated)	.
CN(C)S(=O)(=O)c1cccc(NC(=O)Cn2cnc3ccccc3c2=O)c1	.
CN(C)c1oc(-c2cccs2)nc1C#N	.
COc1ccc(S(=O)(=O)N(C)CC(=O)NCc2cccnc2)cc1Cl	.
CCOC(=O)c1cc2nc(Nc3ccc(OC)cc3)sc2s1	.
CCC(C)COC(=O)C(C#N)c1nc2ccccc2nc1N1CCCCC1 (configuration not stated)	36.0	VCAM1 pot conf=.
SMILES	VCAM1 pot	others
CCOC(=O)c1c(NC(=O)OC)sc(C(=O)N(CC)CC)c1C	.
COCc1cc(Sc2c(Cl)cccc2Cl)nc(-c2ccccc2)n1	.
Cc1ccc(-c2nnc(SCC(C)C)n2C)cc1	.
COC(=O)c1ccc(Oc2nc(NC(C)C)nc(N(C)C)n2)cc1	.
Cn1c(=O)c2c(ncn2CC(=O)Nc2nc3ccc(F)cc3s2)n(C)c1=O	.
Cn1c(=O)cc(OCC(=O)NC2CCCCC2)c2ccccc21	.
CCN(C(=O)c1cccc(F)c1)c1ccccc1C	.
Cn1ccnc1C(=O)c1cc(=O)c2ccccc2o1	.
CC1(C)CC(=O)c2cnc(N3CCc4ccccc4C3)nc2C1	.
Cc1cc(C)cc(NC(=O)CN2CCc3ccccc3C2)c1	.
CCN(Cc1ccccc1)C(=O)Cn1c(=O)n(CC(=O)NCc2ccco2)c(=O)c2sccc21	.
CC1=[N+]([O-])C(C)(C)C(C)N(O)C1=O (configuration not stated)	.
CCN(CC)c1ccc(NC(=O)c2ccc(Br)o2)c(C)c1	.
Cc1ccc(-n2c(N)c(C(=O)NCc3cccnc3)sc2=S)cc1	.
CC1CC(NC(=O)Cc2ccc(Br)cc2)CC(C)(C)C1 (configuration not stated)	.
Cc1ccc(OCC(=O)NCc2ccco2)cc1C	.
CCOC(=O)c1cc(NC(=O)c2c(C)noc2C)cc(C(=O)OCC)c1	.
COc1cccc(OC)c1NC(=O)CN1CCC(NC(=O)c2cccc(F)c2)CC1	.
Cc1nonc1NC(=O)c1ccc(Cl)c(S(=O)(=O)N2CCCCC2)c1	.
CN(c1cccc(NC(=O)CN(c2ccc(C34CC5CC(CC(C5)C3)C4)cc2)S(C)(=O)=O)c1)S(C)(=O)=O	.
COc1ccccc1-c1nnc(SC2CCc3ccccc3NC2=O)s1 (configuration not stated)	.
Cc1ccc(OCc2nnc(SCC(=O)N3CCOCC3)n2C)cc1	.
O=C(CN1CCC(n2nnc3ccccc32)CC1)Nc1ccc2c(c1)CCC2	?	VCAM1 pot conf=.
COc1ccccc1C(=O)NC(CCSC)C(=O)NCC(c1ccco1)N(C)C (configuration not stated)	.
CCCNc1nc(Nc2ccc(C)cc2)nc(N2CCCC2)n1	.
Cc1ccc(NC(=O)CCN2C(=O)CSC2=O)cc1	.
CCOC(=O)CSc1nc(C2CC2)cc(-c2ccc(F)cc2)c1C#N	.
COCCOC(=O)C1=C(C)OC(N)=C(C#N)C1c1ccc2c(c1)OCO2 (configuration not stated)	?	VCAM1 pot conf=.
